This is part of a sample that, as a whole, favours compounds with a hit. Of some 83,000 tested, about 20% had one in any assay.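 Cells were grown in 96-well plates and exposed to the test compound at a single concentration for 48 hours; results are reported as percent growth, with values below 10 considered active.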 Values without a mark were called inactive. Calls of active or inactive are those of the source.
What was measured:
Assay in all cases: NCI-60 one-dose screen, 48 h (100 = growth as untreated, 0 = no growth, -100 = all killed)
Conditions in all cases: 10 µM unless noted
T-47D breast = test system: T-47D breast
BT-549 breast = test system: BT-549 breast
SW-620 colon = test system: SW-620 colon
MCF7 breast = test system: MCF7 breast
HCT-116 colon = test system: HCT-116 colon
HCC-2998 colon = test system: HCC-2998 colon
KM12 colon = test system: KM12 colon

Row | SMILES | growth (T-47D breast) | growth (BT-549 breast) | growth (SW-620 colon) | growth (MCF7 breast) | growth (HCT-116 colon) | growth (HCC-2998 colon) | growth (KM12 colon)
1 | C=CC(=O)N1CCN(c2cccc(Oc3nccc(Nc4nnc(-c5ccc(Br)cc5)s4)n3)c2)CC1 | 63.6% | 67.1% | 35.2% | 35.9% | 58.4% | 89.9% | 43.8%
2 | O=c1[nH]c(Cc2nc3ccccc3s2)nc2cc(Br)ccc12 | 54.2% | 70.2% | 61.3% | 78.5% | 50.6% | 84.1% | 41.4%
3 | C=CCOC(=O)Nc1cccn([C@H](Cc2ccccc2)C(=O)NCCC(C)C)c1=O | 93.8% | 132% | 109% | 92.8% | 109% | 105% | 110%
4 | CC(C)(C)[Si](C)(C)OC1[C@@H](CNC(=O)NC(=O)NC(N)=O)O[C@@H](n2cnc3c(NC(=O)Nc4ccccc4)ncnc32)[C@H]1O[Si](C)(C)C(C)(C)C (stereo partly specified) | 82.8% | 95.4% | 55.9% | 57.9% | 20.5% | 85.8% | 61.5%
5 | Cc1ccc2c(Cn3cc(CSc4nc5ccccc5o4)nn3)cc(=O)oc2c1 | 100% | 104% | 106% | 100% | – | 115% | 113%
6 | COc1c(B(O)O)cccc1-c1nc2c(F)cc3[nH]ncc3c2c2c1CCCC2 | 8.61% (active) | -46.1% (active) | 1.12% (active) | -3.83% (active) | 2.84% (active) | 1.17% (active) | -12.1% (active)

From PubChem BioAssay (NCI)
